Here are results for 40 molecules from PubChem BioAssay (EPA / NIEHS).

Calls of active or inactive are those of the source. Rule for the calls: active = hit-call score of the fitted dose curve at least 0.9, where 1 is the maximum; inactive = score below 0.9.

Read-out in this assay: Bcl-2 (BID) gene, BID (gene 637)
The assay can be described thus: LTEA_HepaRG_BID: Life Technologies and Expression Analysis (LTEA) Assay for Bcl-2 (BID) gene using HepaRG (AID 2283476). Particulars: mRNA level, 48 h; actives raise or lower the signal. As for the experimental part:
LTEA_HepaRG is a cell based, multiplexed-readout assay that uses HepaRG, a human liver cell line, with measurements taken at 48 hours after chemical dosing on a 96-well plate.LTEA_HepaRG_BID is one of 102 assay component(s) measured in the LTEA HepaRG cell culture assay. It is a marker of Cell proliferation, survival, death.Data from the assay component LTEA_HepaRG_BID was analyzed into 1 endpoint. This assay endpoint, LTEA_HepaRG_BID, was analyzed with bidirectional fitting relative to DMSO as the negative control and baseline of activity. Using a type of inducible reporter, measures of mRNA induction for gain or loss-of-signal activity can be used to understand regulation of transcription factor activity. To generalize the intended target to other relatable targets, this assay endpoint is annotated to the cell cycle intended target family, where the subfamily is Cell proliferation, survival, death.
A total of 1060 chemcials from the ToxCast library were tested in eight-point concentration-response experiments. Cell culture and cytotoxicity assays were conducted at Thermo Fisher Scientific's Custom Services facility (Madison, WI). A single lot of human HepaRG cells (Thermo Fisher Scientific, Frederick, MD) was used for the cell culture experiments. 96-well format collagen type I coated plates of human HepaRG cells were prepared using established methods. Briefly, cryopreserved HepaRG cells were thawed, plated at a density of approximately 100,000 cells/well in HepaRG Thaw, Plate, and General Purpose media (HPRG770, Thermo Fisher Scientific), and incubated for 48 hours. 0.5% DMSO was selected as vehicle control to balance the requisite need of DMSO in HepaRG cultures to maintain differentiation (for example, baseline metabolism, proportions of hepatocytes vs. cholangiocytes), while enabling further hepatic receptor pathway activation (for example, PXR and CAR) in response to chemical exposure. 48 hours after plating, the culture medium was replaced with HepaRG Serum-Free Incudtion Media. Cells were exposed to each test chemical in duplicate and maintained in CO2 incubators for another 48 hours. Chemical plates were thawed to room temperature and 200x concentrations of treatment groups were prepared. 8-point conentration-reponse curves were made with the highest exposure at 100 uM, followed by half-log dilutions, all in 0.5% DMSO. Each test plate contained variouse controls, induction positive controls (1mM phenobarbital), cytotoxicity positive controls ([…] aflatoxin B1), vehicle controls (0.5% DMSO), and total lysis controls (0.5% DMSO). Cell morphology images were taken using an Essen IncuCyte FLR automated microscope, with six 96-well plates imaged in about 24 minutes. Images were captured and exported and JPEG files. Spent culture media was transfered to black-well plates for the LDH assay, and remaining media was sorted at -80 C for later use. Cells were treated with RLT buffer and frozen until shipped for gene expression analysis. Total RNA was isolated from the cell suspension in 75 uL of Buffer RLT (Qiagen, Germantown, MD 20874) by Quintiles/Expression Analysis (Durham, NC) using a custom isolation procedure. Total RNA from each plate well was transferred to a preamplification plate. Fluidigm's 96.96 Dynamic ArrayTM (Fluidigm, Amsterdam, the Netherlands) technology was used for gene expression analyses by quantitative reverse transcription polymerase chain reaction (qRT-PCR, performed by Quintiles/Expression Analysis, Durham, NC)89. Standard TaqManTM Assays (Applied Biosystems/ThermoFisher Scientific, Foster City, CA) were used to assess the expression of 93 genes selected based on their selectivity and sensitivity to important hepatic receptors known to be modulated by environmental chemicals; importance in human hepatocyte functionality; and hepatotoxicity. […]
With `CCCN(CC)CC1COC2(CCC(C(C)(C)C)CC2)O1` (stereo not given), the molecule was called inactive. `Nc1c(Cl)c(F)nc(OCC(=O)O)c1Cl`: the result was inactive. The same measure, in the same setting: the same measure for `CN/C(=N\[N+](=O)[O-])NCc1cnc(Cl)s1`: “inactive”; for `Cc1c(COC(=O)[C@@H]2[C@H](/C=C(\Cl)C(F)(F)F)C2(C)C)cccc1-c1ccccc1`: “inactive”.

With `COCc1cnc(C2=NC(C)(C(C)C)C(=O)N2)c(C(=O)O)c1` (stereo not given), the molecule was called inactive. Same read-out and setting: the same measure for `CCCC(=NOCC)C1=C(O)CC(CC(C)SCC)CC1=O` (stereo not given): “inactive”; for `CC1(C)CON(Cc2ccccc2Cl)C1=O`: “inactive”. Same read-out and setting: for `CCOc1cc(C(C)(C)C)ccc1C1COC(c2c(F)cccc2F)=N1` (stereo not given) the value was “inactive”; for `Cc1nc(N(C)C)nc(OC(=O)N(C)C)c1C`, “inactive”.

Regarding `COc1ccc(-c2ccccc2)cc1NNC(=O)OC(C)C`, the outcome was inactive.

By AC50 is commonly meant the concentration at which the activity in the assay is half-maximal. For `CCNC(=O)NC(=O)C(C#N)=NOC`, the AC50 is 234 nM (active). As to `CC(C)Nc1nc(Cl)nc(NC(C)C)n1`, the call was inactive. Still for that read-out and setting: the same measure for `CC(C)(C)C(=O)C(Oc1ccc(Cl)cc1)n1cncn1` (stereo not given): “inactive”; for `Clc1nc(Cl)nc(Nc2ccccc2Cl)n1`: “inactive”; for `CCOP(=S)(OCC)Oc1nc(Cl)n(C(C)C)n1`: “inactive”. Consider `N#CN=C1SCCN1Cc1ccc(Cl)nc1`, for which the result was inactive.

Take `CC(C)NC(=O)N1CC(=O)N(c2cc(Cl)cc(Cl)c2)C1=O`: the molecule was classed as inactive. Same read-out and setting: for `CS(=O)(=O)c1cc(C(F)(F)F)ccc1C(=O)c1cnoc1C1CC1` the value was “inactive”. Turning to `Cc1cc(C)nc(Nc2ccccc2)n1`, the molecule was called inactive. On the same count and under the same terms, the same measure for `Cc1ccc(N=CN(C)C=Nc2ccc(C)cc2C)c(C)c1`: “inactive”; for `CCC(C)n1c(=O)[nH]c(C)c(Br)c1=O` (stereo not given): “inactive”. `CCOc1nc(C(Cl)(Cl)Cl)ns1`: the AC50 was 1330 nM (active). Consider `O=C(Nc1ccccc1-c1ccc(Cl)cc1)c1cccnc1Cl`, for which the outcome was inactive.

With `CCN(CC)c1nc(C)cc(OP(=S)(OC)OC)n1`, the result was inactive.

`CNC(=O)N(C)c1nnc(C(C)(C)C)s1`: the outcome was inactive. Same read-out and setting: the same measure for `CCNP(=S)(OC)O/C(C)=C/C(=O)OC(C)C` (stereo not given): “inactive”.

For `CCCCOCN(C(=O)CCl)c1c(CC)cccc1CC`, the molecule was called inactive.

Turning to `C=C(C)CN(CC)c1c([N+](=O)[O-])cc(C(F)(F)F)cc1[N+](=O)[O-]`, the call was inactive.

In the case of `CC1(C)C(C(=O)OC(C#N)c2cccc(Oc3ccccc3)c2)C1(C)C` (stereo not given), the outcome was inactive.

`COCC(C)N(C(=O)CCl)c1c(C)csc1C` (stereo not given): the molecule was classed as inactive.

With `CC1(C)C(C=C(Cl)Cl)C1C(=O)OC(C#N)c1cccc(Oc2ccccc2)c1` (stereo not given), the result was inactive. The same measure, in the same setting: for `CO/N=C(/C1=NOCCO1)c1ccccc1Oc1ncnc(Oc2ccccc2Cl)c1F` the value was “inactive”; for `CC1(C)CCC(=Cc2ccc(Cl)cc2)C1(O)Cn1cncn1` (stereo not given), “inactive”; for `COc1cc(OC)nc(NC(=O)NS(=O)(=O)c2ncccc2OCC(F)(F)F)n1`, “inactive”. Same read-out and setting: the same measure for `CCOP(=O)(OCC)Oc1nc(Cl)c(Cl)cc1Cl`: “inactive”. On the same count and under the same terms, the same measure for `CC(C)N1C(=O)N(c2ccccc2)CSC1=NC(C)(C)C`: “inactive”; for `COP(=S)(OC)Oc1ccc([N+](=O)[O-])c(C)c1`: “inactive”. For the molecule `CCCCC(C#N)(Cn1cncn1)c1ccc(Cl)cc1` (stereo not given), the outcome was inactive. As to `CS(=O)(=O)c1ccc(C(=O)C2C(=O)CCCC2=O)c([N+](=O)[O-])c1`, the result was inactive. Same read-out and setting: for `Nc1cnn(-c2ccccc2)c(=O)c1Cl` the value was “inactive”.
